The source of these data is PubChem BioAssay (NCI).

A short description of test [1]: NCI Yeast Anticancer Drug Screen. Data for the rad50 strain (AID 155).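 Note: 0% = growth of vehicle-only cultures of the same strain.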 The note with it: S. cerevisiae rad50 strain growth inhibition; at 50.0 µM; hits give high values. The procedure, abridged:
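DNA repair mutant yeast, compound exposure, growth read-out; inhibition is taken relative to vehicle.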

Test [2] is described as follows: NCI Yeast Anticancer Drug Screen. Data for the mec2-1 strain (AID 157). Particulars: S. cerevisiae mec2-1 strain, at 50.0 µM, hits give high values. The procedure, abridged:
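Mutant yeast (mec2-1) grown with compound; growth inhibition relative to vehicle control reported.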

A short description of test [3]: NCI Yeast Anticancer Drug Screen. Data for the sgs1 mgt1 strain (AID 161).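 Note: 0% = growth of cultures given vehicle only.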 The note with it: S. cerevisiae sgs1 mgt1 strain, at 50.0 µM, hits give high values. The procedure, abridged: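 Percent growth inhibition was derived by comparing compound-exposed mutant yeast with vehicle-exposed cultures. The strain carries alterations in DNA damage repair.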
The nature of test [4]: NCI Yeast Anticancer Drug Screen. Data for the cln2 rad14 strain (AID 165).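 Note: 0% = growth equal to vehicle treated cultures.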 The note with it: S. cerevisiae cln2 rad14 strain, at 50.0 µM, hits give high values. The procedure, abridged:
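Readout is yeast growth inhibition versus vehicle-treated controls, using a strain with cln2 and rad14 alterations exposed to compound.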

Test [5] can be described thus: NCI Yeast Anticancer Drug Screen. Data for the bub3 strain (AID 167). The note with it: S. cerevisiae bub3 mutant strain, at 50.0 µM, hits give high values. The procedure, abridged:
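In this screen, a yeast mutant lacking normal mitotic checkpoint function is challenged with compound. Relative growth versus vehicle gives the inhibition value.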

A short description of test [6]: NCI Yeast Anticancer Drug Screen. Data for the mlh1 rad18 strain (AID 175). The note with it: S. cerevisiae mlh1 rad18 strain growth inhibition; at 50.0 µM; hits give high values. The procedure, abridged:
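Genetically defined yeast (DNA repair-deficient) exposed to compounds; growth inhibition determined relative to vehicle.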

Each structure is given as a SMILES string. Compounds without any hit were thinned out: in the full panel of roughly 79,000, 15% have a hit. Unmarked numbers belong to inactive results. Active and inactive are the calls of the source. Cut-off read from the data, not from the text of the source: active = growth inhibition above about 70%; inactive = the rest.

As for `CP(=S)(c1ccccc1)P(C)(=S)c1ccccc1` (centres undefined), the growth inhibition in test [1] is -15.4%; in test [2] it was -19.4%; in test [3], -17.9%; in test [4], 5.05%; in test [5], -21.2%; in test [6], -31%.

In the case of `CCC1CC[N-]CC1.CCC1CC[N-]CC1.CCC1CC[N-]CC1.CCC1CC[N-]CC1.N#C[S-].N#C[S-].[Co]`, the growth inhibition in test [1] is 23.1%; in test [2], 16.9%; in test [3] it was 34%; in test [4], 15.3%; in test [5] it was 26.8%; in test [6], 24.8%.

Consider `O=C1C(NCC(O)CO)=C(N2CC2)C(=O)C(NCC(O)CO)=C1N1CC1` (centres undefined), for which the growth inhibition in test [1] was -0.05%; in test [2], 7%; in test [3] it was 1.15%; in test [4], 4.55%; in test [5], 8.8%; in test [6], 25.6%.

In the case of `O=CC1(c2ccccc2)CCN(Cc2ccccc2)CC1`, the growth inhibition in test [1] is 38.8%; in test [2] it was -16.1%; in test [3], 45.1%; in test [4] it was 41.3%; in test [5] it was 38.1%; in test [6] it was 17.4%.

`C[N+]1(CCCl)CCc2ccc([N+](=O)[O-])cc2C1` (centres undefined): the growth inhibition in test [1] is -36.9%; in test [2], -35.5%; in test [3], 6.95%; in test [5] it was 9.3%; in test [6], -13.8%.

In the case of `Oc1cccc(Cl)c1`, the growth inhibition is -3.15% in test [1]; -30.1% in test [2]; 4.75% in test [3]; 6.1% in test [4]; -2.45% in test [5]; 8.3% in test [6].

`CC(C)=CC1CC(=[N+]=[N-])C(=O)C1(C)C` (centres undefined): the growth inhibition in test [1] is 33.5%; in test [2], 7.1%; in test [3] it was 17%; in test [4] it was 16.9%; in test [5], 4.05%; in test [6] it was 28.6%.

Consider `C1CCC(N([P-]P([P-]N(C2CCCCC2)C2CCCCC2)N(C2CCCCC2)C2CCCCC2)C2CCCCC2)CC1.[C-]#[O+].[C-]#[O+].[C-]#[O+].[C-]#[O+].[C-]#[O+].[C-]#[O+].[Fe].[Fe]` (centres undefined), for which the growth inhibition in test [1] is -20.7%; in test [2], -28.1%; in test [3], -23.2%; in test [4], -8.1%; in test [5] it was 2.2%; in test [6], -24.4%.

Take `C[As+](C)(C)c1ccc(Br)c([N+](=O)[O-])c1`: the growth inhibition in test [1] is 7.6%; in test [2] it was -0.85%; in test [3], -6%; in test [4], -13.2%; in test [5] it was -1.3%; in test [6], 10.9%.

On to `CC(=O)NC(CS)C(=O)[O-].CC(=O)NC(CS)C(=O)[O-].N.N.[Pt+4]` (centres undefined), for which the growth inhibition in test [1] is 7.85%; in test [2], -9.85%; in test [3], 15.2%; in test [4], -38.1%; in test [5], 14.4%; in test [6] it was 27.2%.

`CCCN(C)C(C)(C)C(=O)c1ccccc1`: the growth inhibition in test [1] was 8.8%; in test [2], -3.95%; in test [3], -20.2%; in test [4] it was -10.2%; in test [5], -18.9%; in test [6], -8.1%.

In the case of `CC(=O)C(I)C(C)=O.[Cr]`, the growth inhibition in test [1] is 2.45%; in test [2], -18.9%; in test [3] it was 8.6%; in test [4] it was 16.4%; in test [5], 14.4%; in test [6], 5.4%.

Regarding `CC(C)=CCN=C(N)N`, the growth inhibition in test [1] is -9.15%; in test [2], -51.1%; in test [3], -17.3%; in test [4], -8%; in test [5], -37.1%; in test [6], -28.7%.

On to `Cc1ccc([NH-])cc1.Cc1ccc([NH-])cc1.[Cl][Pt+2][Cl]`, for which the growth inhibition in test [1] was -31.7%; in test [2] it was -6.8%; in test [3], 3.95%; in test [4] it was -61.7%; in test [5], 3.55%; in test [6] it was -11.3%.

For `COc1cc(/C=C(\C)[N+](=O)[O-])cc(OC)c1`, the growth inhibition in test [1] was 18.9%; in test [2], 16.1%; in test [3], 34%; in test [4], 58.2%; in test [5] it was 64.7%; in test [6], 86.3% (active).

Take `CCOC(=O)C(N)C[S][Sn]([CH3])([CH3])[Cl]` (centres undefined): the growth inhibition in test [1] was 19.1%; in test [2], 21.8%; in test [3], 20.6%; in test [4], 18.2%; in test [5], 21.7%; in test [6], -26.6%.

For `CN(C)CC1C(O)C2CCN1CC2` (centres undefined), the growth inhibition in test [1] is 3.95%; in test [2] it was 9.3%; in test [3] it was -3.1%; in test [4], -5.3%; in test [5], -5.5%; in test [6], -1.85%.

With `COc1ccc2c(c1)[C@@]13CCCC[C@H]1[C@@H](C2)N(C)CC3=O`, the growth inhibition was 41.5% in test [1]; 26.9% in test [2]; -14.3% in test [3]; 9.65% in test [4]; 3% in test [5]; -48% in test [6].

`CC/C(=C(/CC)c1ccc(OP(=O)(Cl)N(CCCl)CCCl)cc1)c1ccc(OP(=O)(Cl)N(CCCl)CCCl)cc1` (centres undefined): the growth inhibition in test [1] is -2.35%; in test [2], -18%; in test [3] it was -8.3%; in test [4], -1.9%; in test [5], -2.45%; in test [6], 37.5%.

Consider `CN(C)P1(=O)NCC(C(C)(C)C)CO1` (centres undefined), for which the growth inhibition in test [1] is 26.4%; in test [2], -21.1%; in test [3] it was -5.3%; in test [4], 21.6%; in test [5] it was -0.1%; in test [6], -16.8%.
